Screening data from PubChem.
Sampled rows, rich in hits. Any-hit rate of the full collection: about 4.1%.
BoNT A protease – BoNT A light chain protease inhibition | multiplex microsphere protease substrate cleavage, flow cytometry | inhibition, % at 10 µM | 0.17% of 360,000 active | AID 588499; also: plate controls were buffer without enzyme for full effect and enzyme alone for no effect
Anthrax LF inh2 – anthrax lethal factor protease inhibition; P15917; multiplex microsphere protease cleavage assay, LF; inhibition, % at 10 µM; 0.12% of 360,000 active; also: plate controls were buffer without enzyme for full effect and enzyme alone for no effect
BoNT-F LC inh – inhibitors of Botulinum neurotoxin F light chain protease; Multiplex microsphere protease cleavage assay, flow cytometry; inhibition, % at 10 µM; 0.22% of 360,000 active; in the data active = inhibition above about 35%, passing the limit was not always enough; inconclusive = no clear call, values can overlap the other calls; also: plate controls were buffer without enzyme for full effect and enzyme alone for no effect
MazEF act – MazEF (E. coli) toxin RNase activation; FAM/BHQ RNA-DNA oligo cleavage fluorescence, 5 h; activation, % at 20 µM; 0.32% of 350,000 active; in the data active = activation above about 50%
Target sequence (P0AE70 whole entry, looked up): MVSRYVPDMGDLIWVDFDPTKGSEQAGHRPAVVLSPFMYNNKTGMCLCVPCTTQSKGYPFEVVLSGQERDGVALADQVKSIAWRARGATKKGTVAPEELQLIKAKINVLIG
DUSP3 inh – DUSP3 (human) phosphatase inhibition. recombinant VHR phosphatase, pNPP absorbance. inhibition, % at 13.3 µM. 0.52% of 290,000 active. AID 1654; in the data active = inhibition above about 50%
Target sequence (P51452 whole entry, looked up): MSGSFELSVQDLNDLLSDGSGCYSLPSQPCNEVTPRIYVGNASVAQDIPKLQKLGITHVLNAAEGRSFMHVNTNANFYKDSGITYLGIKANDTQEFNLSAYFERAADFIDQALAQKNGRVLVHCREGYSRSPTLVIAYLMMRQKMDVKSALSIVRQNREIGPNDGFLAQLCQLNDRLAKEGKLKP
Bead autofluor – counter-screen for toxin protease inhibitors: compound fluorescence; compound autofluorescence counterscreen, microsphere flow cytometry; active compounds read high; fluorescence intensity (concentration not given with the values); 3.1% of 360,000 active; AID 624483; in the data active = fluorescence intensity above about 16000; inconclusive = no clear call, values can overlap the other calls
Active calls of the source: *; ? = inconclusive; nt = no result shown. Rule as the data show it, unless noted: active = inhibition above about 30%; inconclusive = no clear call, values can overlap the other calls; inactive = below that.

SMILES | BoNT A protease | Anthrax LF inh2 | BoNT-F LC inh | MazEF act | DUSP3 inh | Bead autofluor
CCOc1c(Cl)cc(C(=O)NCCN2CCCCC2)cc1Cl | 4.3 | 1.6 | 4.5 | 5.9 | 21.9 | 22799*
c1ccc(Cc2nn3c(COc4ccccc4)nnc3s2)cc1 | -3.4 | -1.4 | -2.8 | -2.1 | 6.2 | 24302*
Cc1ccc(C(=O)Nc2ccc(CC(=O)O)cc2)o1 | 4.1 | -12.1 | 6.8 | 2.0 | 28.6 | 18362*
COc1ccc(-c2[nH]ncc2/C=N\NC(=O)c2cccs2)cc1OC | -2.3 | -2.1 | -16.6 | 1.6 | 1.8 | 6526
COc1ccc2cc([C@H](C)C(=O)N(C)Cc3ccccc3N3CCCC3)ccc2c1 | -9.6 | -18.0 | -1.0 | -22.7 | 3.0 | 21814*
Cc1nc(SCc2c(F)cccc2Cl)n[nH]1 | 5.8 | -3.1 | 8.1 | -0.4 | 2.9 | 19718*
CCn1nc(/C=C/c2ccccc2)nc2c(=O)n(C)c(=O)nc1-2 | -0.8 | -1.6 | -2.5 | 9.5 | nt | 4575
Clc1ccccc1Nc1c2c(nc3ncnn13)CCC2 | 4.6 | -13.1 | 5.0 | 7.3 | 15.1 | 21040*
Cc1ccc(C)c(N2CCN(C(=O)CCC(=O)Nc3nnc(C(F)(F)F)s3)CC2)c1 | -1.6 | -2.6 | -3.7 | -0.8 | 20.9 | 5615
COc1ccccc1CC(=O)Nc1cc2oc3ccccc3c2cc1OC | 4.7 | 3.0 | 34.5* | 0.1 | 28.7 | 3972
CCNc1nc(N2CCCCC2)nc(-n2nnc(C(=O)OCC)c2C)n1 | ? | -3.6 | -3.5 | 0.3 | -2.0 | 23587*
CC(=O)c1ccc(NC(=O)CCC(=O)OCC(F)(F)C(F)F)cc1 | ? | 1.4 | -1.5 | -1.0 | 21.9 | 20248*
Cn1c(=O)c2[nH]c(C=Cc3ccc4c(c3)OCO4)nc2n(C)c1=O | -0.1 | 7.5 | -2.1 | 8.0 | nt | 3802
CCOC(=O)c1c(NC(=O)c2ccc(C)cc2)sc2c1CC(C)(C)OC2 | -0.2 | -3.1 | -10.9 | 11.2 | 28.3 | 2757
COCCn1c(C)cc2c(c1=O)C(c1ccco1)C(C#N)=C(N)O2 (stereo not drawn) | 1.6 | -6.7 | 1.8 | 7.2 | -12.9 | 21595*
COc1cccc(NC(=O)CNC(=O)N2CC(=O)Nc3ccccc32)c1 | 0.2 | -0.8 | 4.4 | -6.6 | 56.8* | 5862
Cc1cc(OCCSc2nnc(-c3cccs3)n2C)ccc1Cl | 0.3 | -4.2 | 7.6 | -3.3 | 44.4 | 4625
Cc1ccc(C2NC(c3ccc(C)cc3)C(C)C(=NO)C2C)cc1 (stereo not drawn) | -0.8 | -2.8 | -9.9 | 0.1 | 31.1 | 8306
Cc1ccc(N2C(=O)C3C4C=CC(C4)C3C2=O)cc1C (stereo not drawn) | 1.8 | -3.7 | 2.2 | 10.6 | 6.8 | 22226*
O=C(COC(=O)C12CC3CC(CC(Cl)(C3)C1)C2)Nc1ccc2[nH]c(=O)[nH]c2c1 | nt | nt | nt | 8.1 | nt | nt
COc1ccccc1NC(=O)c1ccc(-n2cccn2)nc1 | -0.3 | 1.0 | -1.7 | 3.5 | 32.7 | 22967*
O=C(C[C@@H]1C/C=C\C[C@H](Cc2ccc(F)cc2)C(=O)OCCNC1=O)N[C@H](CO)Cc1ccccc1 | 1.0 | -1.2 | -2.6 | 4.0 | nt | 2680
COC(=O)c1ccc(CSc2nc3scc(-c4cccs4)c3c(=O)[nH]2)o1 | ? | 0.9 | 3.5 | 4.3 | 15.4 | 20323*
Cc1cccc(-n2nnnc2SCn2nnc3ccccc3c2=O)c1 | 3.7 | -13.8 | 5.4 | 6.7 | nt | 20246*
Cc1ccc2nc(SCc3ccc([N+](=O)[O-])cc3)nc(C)c2c1 | ? | 0.5 | 0.3 | 12.0 | 2.6 | 23313*
SMILES | BoNT A protease | Anthrax LF inh2 | BoNT-F LC inh | MazEF act | DUSP3 inh | Bead autofluor
O=C(Nc1ccccc1C(=O)Nc1ccccc1C(=O)NCc1ccco1)c1ccco1 | -1.2 | -0.6 | -9.2 | 5.3 | 7.2 | 8239
Cc1cccc(CNC(=O)c2sc(=O)n(Cc3c(C)cccc3C)c2C)c1 | -0.6 | -7.9 | -6.9 | nt | nt | 4040
CCOc1cc(CNCCc2ccc(S(N)(=O)=O)cc2)ccc1OCc1ccccc1 | -4.9 | -1.9 | -17.8 | 10.1 | 9.5 | 22507*
O=C(CCn1c(=S)oc2ccccc21)NC1CCCCCC1 | -1.1 | 3.3 | 0.1 | -7.1 | 3.5 | 4606
COc1ccccc1NC(=O)CSc1nc(C)c2c(c1C#N)CCCC2 | -1.9 | -1.3 | -2.2 | -14.3 | 6.8 | 23495*
Cc1cc(C)cc(Nc2nc(-c3ccc(S(=O)(=O)N4CCCC4)cc3)cs2)c1 | -1.5 | -1.7 | -16.1 | 4.6 | 10.5 | 1864
CN(Cc1ccccc1F)C(=O)CN1C(=O)NC2(CCc3ccccc32)C1=O (stereo not drawn) | -6.1 | -6.4 | -16.4 | 3.7 | nt | ?
CCN1CCc2c(sc(NC(=O)Cc3ccccc3)c2C(N)=O)C1 | -0.6 | -1.3 | -4.8 | 10.3 | 33.1 | 6873
CCCC1NC(=O)c2cccnc2-n2c1nc1ccc(Cl)cc1c2=O (stereo not drawn) | -0.3 | -0.1 | -6.7 | 3.6 | nt | 3631
O=C(COc1ccc(Cl)cc1)OCc1ccc(Cl)cc1 | -0.1 | -6.8 | 3.3 | 2.2 | nt | 3497
O=C(Nc1c(Cl)cc(Cl)cc1-c1nc2ccccc2s1)c1ccc(Br)o1 | ? | -0.1 | -5.5 | 3.6 | 25.4 | 17431*
CC1CCCCN1S(=O)(=O)c1ccc(NC(=O)CSc2nnnn2C)cc1 (stereo not drawn) | ? | -0.5 | 1.1 | -4.1 | 8.2 | 21890*
CCCn1c(SCC(=O)N2c3ccccc3Sc3ccccc32)nc2c1c(=O)n(C)c(=O)n2C | 0.1 | 0.9 | -2.1 | -6.1 | 6.7 | 5770
COCCCN(Cc1cc(OC)c(OC)c(OC)c1)C(=S)Nc1cccc(SC)c1 | 0.3 | -2.9 | -2.3 | 5.2 | nt | 3784
COc1ccc(CCNC(=O)c2cc(C(C)C)on2)cc1OC | -1.1 | -7.2 | -9.4 | 4.2 | 22.8 | 6917
Cc1ccc(NC(=O)NC2CCN(CC(=O)Nc3nccs3)CC2)cc1 | -0.7 | 0.7 | -0.5 | 1.8 | 28.0 | 9828
N#Cc1cccc(C(c2nnnn2C2CCCC2)N2CCC(Cc3ccccc3)CC2)c1 (stereo not drawn) | -1.3 | -1.5 | -2.1 | -10.4 | 13.2 | 5535
Cc1ccsc1C(=O)NCc1ccccc1Cl | -0.2 | -5.7 | -7.5 | 1.2 | 58.5* | 3774
Nc1nc(SCC(=O)NCC2CCCO2)n[nH]1 (stereo not drawn) | -1.7 | -6.7 | -37.1 | 0.4 | 3.5 | 3610
CCCS(=O)(=O)NC(=O)C1(C)CCCN(C(=O)C(C)(C)Oc2ccc(Cl)cc2)C1 (stereo not drawn) | 0.4 | -3.5 | -1.6 | nt | nt | 3252
CCCCNC(=S)NNC(=O)c1sccc1C | -0.1 | -1.6 | -1.0 | -19.3 | 21.4 | 16469*
COc1ccc(NS(=O)(=O)Cc2ccccc2)cc1OC | 2.4 | -0.1 | -2.1 | -3.2 | 10.4 | 21419*
COc1ccc(OC)c(N2C(=O)NC(=O)C3(Cc4cc(C)ccc4N(C)C3)C2=O)c1 (stereo not drawn) | 0.3 | -1.5 | 1.6 | -3.7 | 11.3 | 16331*
O=C1OCC/C1=C1/NCCNC1=O | 0.3 | 2.5 | 5.8 | 6.3 | nt | 3780
Cc1c(NC(=O)C(C)Sc2nc3ccccc3c(=O)n2CCO)c(=O)n(-c2ccccc2)n1C (stereo not drawn) | -7.2 | -1.4 | -5.3 | 12.0 | 11.7 | 21769*
O=C1CCC(C(=O)N2CCN(c3cnccn3)CC2)CN1CCc1ccc(Cl)cc1 (stereo not drawn) | 0.3 | 4.3 | -4.6 | 2.8 | 4.4 | 5224
